# Laboratory results: the OligoGym collection
# Columns and labels:
# Test in all cases: pooled miR-30 sensor sort-seq; sequence = guide strand
# Conditions in all cases: shRNA
# ADRA1D = target: ADRA1D
# ADORA2B = target: ADORA2B
# ADRB1 = target: ADRB1
# AHCY = target: AHCY
# AKR1C4 = target: AKR1C4
# ALAD = target: ALAD
# ALDH1A3 = target: ALDH1A3
# ALDH1A1 = target: ALDH1A1
# AMOTL1 = target: AMOTL1
# AMICA1 = target: AMICA1
# ALPK1 = target: ALPK1
# ALOX12B = target: ALOX12B
# ANG = target: ANG
# ANGPTL1 = target: ANGPTL1
# ANGPTL3 = target: ANGPTL3
# ANAPC5 = target: ANAPC5
# Further: reference of the scale not given here.
sequence,measurement,setting,value
TACATGACCACGATGACCGCCA,sensor-assay potency score (higher = more potent),ADRA1D,0.517
TTCACGATGAAATAGTTGGTGA,sensor-assay potency score (higher = more potent),ADRA1D,-0.48
TAGAAGTCAGTGCAGAAGCCCA,sensor-assay potency score (higher = more potent),ADORA2B,-0.856
TGTCGATCTTCTTCACCTGCTT,sensor-assay potency score (higher = more potent),ADRB1,0.319
TTGAAGAAGACGAAGAGGCGGT,sensor-assay potency score (higher = more potent),ADRB1,0.771
TCGATCTGCGCCATCACCTGGT,sensor-assay potency score (higher = more potent),AHCY,-0.451
TTGCTTCTCAGTTAGCTTGGTC,sensor-assay potency score (higher = more potent),AHCY,-0.044
TGGATAATCAGGATGGTCCATA,sensor-assay potency score (higher = more potent),AKR1C4,-1.08
TTTGGTTTTCACTTGTCTGAGG,sensor-assay potency score (higher = more potent),ALAD,-0.0275
TTCCACTTCACATATTTGCTCC,sensor-assay potency score (higher = more potent),ALDH1A3,-0.153
TTCTTCGATACTTTTGAACTTC,sensor-assay potency score (higher = more potent),ALDH1A3,0.188
TACTTTGTCTATATCCATGTGA,sensor-assay potency score (higher = more potent),ALDH1A1,0.349
ACATCCGTGACAAAGATGGGGT,sensor-assay potency score (higher = more potent),ALAD,0.0537
TAGAAAGTATTGTTTGCTCTTT,sensor-assay potency score (higher = more potent),ALDH1A1,-0.662
TTCATTGACTCCATTGTCGCCA,sensor-assay potency score (higher = more potent),ALDH1A1,0.315
TCGTCCTTGGGAACTCTGCTGG,sensor-assay potency score (higher = more potent),ALAD,-1.05
TTGAATCTTCAAATCGGTGAGT,sensor-assay potency score (higher = more potent),ALDH1A1,0.0111
TGCCTTGTCAACATCCTCCTTA,sensor-assay potency score (higher = more potent),ALDH1A1,0.465
TAACATTAGAGAACACTGTGGG,sensor-assay potency score (higher = more potent),ALDH1A1,0.962
TAGGCTGTATGTCATCAGGAAC,sensor-assay potency score (higher = more potent),ALAD,-1.11
TAATTCTTTCAGAAGAAGCTAC,sensor-assay potency score (higher = more potent),ALDH1A1,-0.0936
TTAGCTATTGAAGAGCTTCTCT,sensor-assay potency score (higher = more potent),ALDH1A1,0.445
TATATTAGTGACTGTAAGGAGA,sensor-assay potency score (higher = more potent),ALDH1A1,-0.658
TTAAAATCTACTATATTAGTGA,sensor-assay potency score (higher = more potent),ALDH1A1,0.534
TGATTTGCTGCACTGGTCCAAA,sensor-assay potency score (higher = more potent),ALDH1A1,-0.586
ATGATGTCAGCACCTGCTCTGC,sensor-assay potency score (higher = more potent),ALAD,-1.4
TTCTGTTTTGACATCGAAGGGG,sensor-assay potency score (higher = more potent),ALDH1A3,0.0292
TGTCTTTGGTAAACACTCCTGC,sensor-assay potency score (higher = more potent),ALDH1A1,0.136
TGTAACATTAGAGAACACTGTG,sensor-assay potency score (higher = more potent),ALDH1A1,0.545
TTAAAGACAGGAAATTTCTTGC,sensor-assay potency score (higher = more potent),ALDH1A1,-0.236
AATACTAATATGATTTAGCTTA,sensor-assay potency score (higher = more potent),ALDH1A1,-0.152
TAGCGCAATGTTTTGATGCAGC,sensor-assay potency score (higher = more potent),ALDH1A1,-0.601
ATGTCATCAGGAACATCCGTGA,sensor-assay potency score (higher = more potent),ALAD,-0.798
TTATCTCCTTCTTCTACCTGGC,sensor-assay potency score (higher = more potent),ALDH1A1,-0.0648
TTTTGAACTTCAGTATTGGTTG,sensor-assay potency score (higher = more potent),ALDH1A3,-0.527
TATTGTTCCTTGTCAATCTGAG,sensor-assay potency score (higher = more potent),ALDH1A1,0.207
AAATTCAACAGCATTGTCCAAG,sensor-assay potency score (higher = more potent),ALDH1A1,-0.656
ATGTCAGCACCTGCTCTGCGGA,sensor-assay potency score (higher = more potent),ALAD,-1.76
ATATTGTTCCTTGTCAATCTGA,sensor-assay potency score (higher = more potent),ALDH1A1,0.00946
TATGTCATCAGGAACATCCGTG,sensor-assay potency score (higher = more potent),ALAD,0.268
TTAGAGAACACTGTGGGCTGGA,sensor-assay potency score (higher = more potent),ALDH1A1,0.618
TTGGTAAACACTCCTGCTGATA,sensor-assay potency score (higher = more potent),ALDH1A1,-1.11
AAGCTGGGCTTGACTTAGCTGC,sensor-assay potency score (higher = more potent),ALAD,-1.16
TAGTGGGTGGAAGTAGCCGCTG,sensor-assay potency score (higher = more potent),ALAD,-1.31
AAATTTGGCACTGTAGCTCATC,sensor-assay potency score (higher = more potent),ALAD,-0.696
TGATGATGATGTCAGCACCTGC,sensor-assay potency score (higher = more potent),ALAD,-1.54
TAGCAATTCACCCACACTGTTC,sensor-assay potency score (higher = more potent),ALDH1A1,-1.07
TAGGTGATGATGATGTCAGCAC,sensor-assay potency score (higher = more potent),ALAD,0.277
TTTGTCTTCATGCCCTTCGTAT,sensor-assay potency score (higher = more potent),AMOTL1,-0.754
TTCTTGAGTGAGGTTTTCCGTG,sensor-assay potency score (higher = more potent),AMOTL1,-0.593
TAGCAGTCTCTAGTCGATCTCG,sensor-assay potency score (higher = more potent),AMOTL1,-0.33
TATCAGAACAGGGAGCAGCAGG,sensor-assay potency score (higher = more potent),AMICA1,-0.745
TCTGTTTTCACCACTTTCGTGT,sensor-assay potency score (higher = more potent),ALPK1,0.311
TTTTCAAGTGAGTTGTTCCGAT,sensor-assay potency score (higher = more potent),AMICA1,-0.169
TTAACTTTGTTTGCAAACCTAC,sensor-assay potency score (higher = more potent),AMOTL1,0.352
TTGCACATCTTGGAGCAGGAGA,sensor-assay potency score (higher = more potent),AMICA1,-0.908
TAATAGGTGATGATCTCCGTCA,sensor-assay potency score (higher = more potent),ALOX12B,-0.427
TAGACTTGACCAGACTTTCATA,sensor-assay potency score (higher = more potent),AMOTL1,-0.788
TTTCTCAACATATGCTTGCTTC,sensor-assay potency score (higher = more potent),AMOTL1,-0.629
TCACATACTTCTCCAGTGCATT,sensor-assay potency score (higher = more potent),ALOX12B,-1.5
TTCTTGAACACCAGGTTCCCTA,sensor-assay potency score (higher = more potent),AMICA1,-1.01
TTTGTCTTCTGTGCTCTGGAAA,sensor-assay potency score (higher = more potent),AMICA1,-0.894
TATAGTGACATATCGGATCAGC,sensor-assay potency score (higher = more potent),ALOX12B,-0.0361
TGAATATACATTTGTCTTCTGT,sensor-assay potency score (higher = more potent),AMICA1,-0.514
TACTTCTCCAGTGCATTCCACA,sensor-assay potency score (higher = more potent),ALOX12B,-0.953
TTGATGAAGATGATGAACCCAA,sensor-assay potency score (higher = more potent),ALPK1,0.0893
TAACTTCTTGAGACAGAGCTTC,sensor-assay potency score (higher = more potent),ALPK1,-0.293
TTGTTCATAGAGTCTCTTGTTA,sensor-assay potency score (higher = more potent),ALPK1,0.0334
AATAGTATAGCACATATTCGTC,sensor-assay potency score (higher = more potent),AMICA1,-1.02
TCGCCAGTGGTAGAAGTCCTGC,sensor-assay potency score (higher = more potent),ALOX12B,-1.5
TCTGGATTAGTCTTCTTCGTGT,sensor-assay potency score (higher = more potent),AMICA1,-0.36
TAAATCGACCACAACATCTCTA,sensor-assay potency score (higher = more potent),ALPK1,0.166
TATACATTTGTCTTCTGTGCTC,sensor-assay potency score (higher = more potent),AMICA1,-0.0847
TATACAGACCGACTGCACCAGG,sensor-assay potency score (higher = more potent),ALPK1,-1.24
TAGCCATTCCACTCAGGCCGGT,sensor-assay potency score (higher = more potent),ALOX12B,-1.01
TCTATCTTGAATATACATTTGT,sensor-assay potency score (higher = more potent),AMICA1,-0.466
TACTGGTACCCAAAGAAGGTGT,sensor-assay potency score (higher = more potent),ALOX12B,-0.741
TTGTGGGTCTTCTTGAGTGAGG,sensor-assay potency score (higher = more potent),AMOTL1,-0.72
TATAGCACATATTCGTCCTTGG,sensor-assay potency score (higher = more potent),AMICA1,-0.0697
TTCTTTTTCAAACTTGTGGAGC,sensor-assay potency score (higher = more potent),AMOTL1,-0.646
TTCACTAATTTCTTCTCCCTGC,sensor-assay potency score (higher = more potent),ALPK1,-0.272
TATCTCTGGATTAGTCTTCTTC,sensor-assay potency score (higher = more potent),AMICA1,-0.382
TTGCAGAGGAACTAAACCCTGA,sensor-assay potency score (higher = more potent),ALPK1,-0.0397
TTGAACTTGTAAATGTTCCTTC,sensor-assay potency score (higher = more potent),ALPK1,0.693
TAATCATAGCATCTTTCTCTAT,sensor-assay potency score (higher = more potent),AMOTL1,-1
TTCATTACATTCCACATGCTGG,sensor-assay potency score (higher = more potent),ALPK1,-0.496
TTAAAGTTGATGAGAATTGGGA,sensor-assay potency score (higher = more potent),ALOX12B,-0.16
AAATCGACCACAACATCTCTAT,sensor-assay potency score (higher = more potent),ALPK1,-0.634
TTCTTAGGTTTTCTCTGTGAGG,sensor-assay potency score (higher = more potent),ANG,-0.88
TCACAGATGGCCTTGATGCTGC,sensor-assay potency score (higher = more potent),ANG,-0.333
TTCACAGTATCTGTCATCCCGG,sensor-assay potency score (higher = more potent),ANG,-0.736
TTGCAGAACATCTATCTCCCGC,sensor-assay potency score (higher = more potent),ANGPTL1,0.289
TAAATTGTTAAGTATCTTGAAC,sensor-assay potency score (higher = more potent),ANGPTL1,-0.687
TCGTCTAACATAGCAAATCTTG,sensor-assay potency score (higher = more potent),ANGPTL3,-1.34
TTTATATGTAGTTCTTCTCAGT,sensor-assay potency score (higher = more potent),ANGPTL3,-0.38
TAATGTTTGTTGTCTTTCCAGT,sensor-assay potency score (higher = more potent),ANGPTL3,-0.418
ATAACTTGTAATTATCTTGATT,sensor-assay potency score (higher = more potent),ANGPTL1,-0.722
TTGACTTGTAGTTTATATGTAG,sensor-assay potency score (higher = more potent),ANGPTL3,0.386
TTTGTGATCCATCTATTCGATG,sensor-assay potency score (higher = more potent),ANGPTL3,-1.29
TTAATGTCCATGGACTACCTGA,sensor-assay potency score (higher = more potent),ANGPTL3,-0.665
TTTGATTCTGATCTGCACTGAA,sensor-assay potency score (higher = more potent),ANAPC5,0.516
TATAACATCACAGTAGACATGA,sensor-assay potency score (higher = more potent),ANGPTL3,0.929
TCCATCTACATCCACCACCAGT,sensor-assay potency score (higher = more potent),ANGPTL1,-1.83
TTACATCGTCTAACATAGCAAA,sensor-assay potency score (higher = more potent),ANGPTL3,-1.16
TGTGTACCTGGAGTTATCCTGA,sensor-assay potency score (higher = more potent),ANG,0.329
TTGCCATGAATAAATGTGTTGA,sensor-assay potency score (higher = more potent),ANG,-0.499
TTCTTTTATTTGACTATGCTGT,sensor-assay potency score (higher = more potent),ANGPTL3,-0.537
TTGATGTCTTTGCAGGGTGAGG,sensor-assay potency score (higher = more potent),ANG,-1.52
TTGATTGCTAAGCATATAGATA,sensor-assay potency score (higher = more potent),ANGPTL1,-1.25
AATGTGTTGATGTCTTTGCAGG,sensor-assay potency score (higher = more potent),ANG,-1.22
TTTGGCATCATAGTGCTGGGTC,sensor-assay potency score (higher = more potent),ANG,0.651
TTTTGCTTGCTGACAGTCTTTG,sensor-assay potency score (higher = more potent),ANGPTL1,-0.992
TTTCTCTGTGAGGGTTTCCATT,sensor-assay potency score (higher = more potent),ANG,-0.964
TTAAATCTCTGGGATAACCTGG,sensor-assay potency score (higher = more potent),ANGPTL1,-0.522
TTGTTTTGTGAACCTCTGGTTC,sensor-assay potency score (higher = more potent),ANAPC5,-0.673
AAGACTTGCTTATTCTTAGGTT,sensor-assay potency score (higher = more potent),ANG,0.22
TATAGAGTTGAGTAACACGAGA,sensor-assay potency score (higher = more potent),ANGPTL1,-1.16
TAGAATTTTTTCTTCTAGGAGG,sensor-assay potency score (higher = more potent),ANGPTL3,-0.766
TTTAATGGTACTTGCATCTTGC,sensor-assay potency score (higher = more potent),ANGPTL1,0.613
TTTGACAGTGTAATATCTGGGC,sensor-assay potency score (higher = more potent),ANAPC5,0.588
